In PubChem BioAssay (NCI):
This is part of a sample that, as a whole, favours compounds with a hit. Of some 79,000 tested, about 15% had one in any assay. Unmarked numbers belong to inactive results. Calls of active or inactive are those of the source. No stated cut-off is given here; in the data, active means growth inhibition above about 70%; inactive means the rest.

Experiments:
[1] = NCI Yeast Anticancer Drug Screen. Data for the rad50 strain (AID 155);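 further: 0% = growth of vehicle-only cultures of the same strain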; conditions: S. cerevisiae rad50 strain growth inhibition; at 50.0 µM; stronger effect = higher value
In short: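 Relative growth inhibition (compound vs vehicle) was measured in yeast with a defined repair-gene alteration.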

[2] = NCI Yeast Anticancer Drug Screen. Data for the mec2-1 strain (AID 157); conditions: S. cerevisiae mec2-1 strain, at 50.0 µM, stronger effect = higher value
In short: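 Cells of the genetically defined mec2-1 yeast strain are incubated with test compound. Inhibition of growth is calculated against vehicle-treated controls.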

[3] = NCI Yeast Anticancer Drug Screen. Data for the sgs1 mgt1 strain (AID 161);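 further: 0% = growth of cultures given vehicle only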; conditions: S. cerevisiae sgs1 mgt1 strain, at 50.0 µM, stronger effect = higher value
In short: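 Mutant yeast exposed to compound; growth scored against vehicle-only wells.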

[4] = NCI Yeast Anticancer Drug Screen. Data for the cln2 rad14 strain (AID 165);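 further: 0% = growth equal to vehicle treated cultures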; conditions: S. cerevisiae cln2 rad14 strain, at 50.0 µM, stronger effect = higher value
In short: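 The screen exposed genetically defined yeast (cln2 rad14) to test compounds and scored growth inhibition relative to vehicle-treated controls.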

[5] = NCI Yeast Anticancer Drug Screen. Data for the bub3 strain (AID 167); conditions: S. cerevisiae bub3 mutant strain, at 50.0 µM, stronger effect = higher value
In short: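 Screening used yeast with an engineered genetic alteration affecting cell cycle control. Compound-exposed cultures were compared with vehicle cultures, and reduced growth was taken as inhibition.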

[6] = NCI Yeast Anticancer Drug Screen. Data for the mlh1 rad18 strain (AID 175); conditions: S. cerevisiae mlh1 rad18 strain growth inhibition; at 50.0 µM; stronger effect = higher value
In short: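 Compound-treated yeast growth, normalised to vehicle controls. Strain bears defined DNA repair mutations.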

Structure (SMILES) | growth inhibition [1] | growth inhibition [2] | growth inhibition [3] | growth inhibition [4] [%] | growth inhibition [5] [%] | growth inhibition [6]
CS(=O)(=O)CC(O)(c1ccc(Cl)cc1)c1ccccn1 (configuration not stated) | 11.5% | 0.85% | -6.55% | -21.6 | -0.8 | 3.8%
CN(NC(=O)c1ccco1)C1=NCCCCN1 | -11.8% | -10.6% | -15.3% | -16.6 | -10.2 | 0.3%
O=C(Cn1c2c(c3ccccc31)CCCC2)N1CCOCC1 | -19.3% | -29.4% | -14.1% | 5.15 | -23.8 | -19.6%
O=[N+]([O-])c1ccc(S(=O)(=O)Nc2c([N+](=O)[O-])cc([N+](=O)[O-])c3ccccc23)cc1 | 36.6% | -3.9% | 21.4% | 12.7 | 2.7 | 18.4%
CCOC(=O)c1cc(C)[nH]c1C | 2.65% | -1.9% | -0.55% | -17.6 | 23.2 | 3.9%
CCC/C=N/Nc1ccc([N+](=O)[O-])cc1[N+](=O)[O-] | -11.3% | -9.95% | 0.3% | -12.5 | 0.9 | -16.1%
Cc1cc[n+](-c2nc3c([O-])n(C)c(=O)n(C)c-3n2)cc1 | 0.65% | 10.6% | 6% | -40.2 | 8.95 | 19.4%
C=C1C(=O)O[C@@H]2[C@H]3[C@H](C)C(=O)C=C[C@]3(C)CC[C@@H]12 | 21.3% | -24.9% | 39% | 13.4 | 8.95 | -23.6%
O=C(Nc1ncc([N+](=O)[O-])s1)c1cc(Cl)cc(Cl)c1 | 60.5% | 61% | 77.9% (active) | 53 | 57.5 | 74.3% (active)
[O-]C(=N/C(=N/[n+]1ccccc1)c1ccccc1)c1ccccc1 | 12.2% | 10.9% | 4.2% | -9 | -4.05 | 2%
COc1ccc(Cl)cc1NC(=O)c1ccc(C(=O)Nc2cc(Cl)ccc2OC)cc1 | -5.85% | 7.3% | -10.2% | -22.9 | 0.7 | 9.5%
CN=C1SC(C)(C)NN1C | 9.2% | 1.85% | 4.35% | -32 | -6.4 | 12.8%
CSc1nc2nc[nH]c2c(=O)[nH]1 | 3.45% | 0.3% | -16.2% | -14.2 | -1.85 | -3.65%
Clc1nc(Cl)c2ncn(C3CCCO3)c2n1 (configuration not stated) | -23.1% | -10% | 14.7% | -40 | 44 | 4.95%
CN(C)CC1CCC(CN(C)C)C1=NO (configuration not stated) | 13.7% | -2.55% | -4.1% | 7.4 | -1.5 | 6.45%
CN(C)CC(O)C(=O)O (configuration not stated) | -12.7% | 20.4% | -5.6% | 7.45 | 3.7 | -13.8%
CCCCc1ccc(Nc2nc(OC)c3ncn(C4CC(O)C(CO)O4)c3n2)cc1 (configuration not stated) | 88.1% (active) | 90.2% (active) | 67.2% | 57.8 | 69.5 | 86.8% (active)
CC(C)=CCCC(C)C1CCC2C3CC=C4CC(O)CCC4(C)C3CCC12C (configuration not stated) | 34.5% | 45% | 48.2% | 34.4 | 12.9 | 72.3% (active)
O=C(Oc1c(Cl)cc(Cl)cc1Cl)c1ccc([N+](=O)[O-])cc1 | 9.2% | 10.8% | 5.45% | -8.65 | -9.45 | -1.15%
CC(C)(C)NC(=O)Oc1ccccc1C(N)=O | 4.4% | -3.45% | -5.2% | -78.4 | 4.9 | -11.7%
O=C(O)/C(=C\c1cc2c(cc1[N+](=O)[O-])OCO2)c1ccccc1 | 3.8% | -5.35% | 6.8% | -41 | -22.9 | 17.9%
COC(=O)c1cc2cccn2cn1 | -5.9% | -11.3% | -13.2% | -27.4 | -27.9 | -8.85%
